According to the supplement of paper PMC6555819:

Key:
Assay in all cases: PBM binding z-score (relative to random genomic background probes); higher = stronger binding; sequences stand for … in GC…GCGATTGACAGCGTAGAATGAAGG
[1] = test system: RARb homodimer (NR concentration 270 nM)
How it was run: (§1)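 Scanned fluorescence from custom Agilent 4×180K protein-binding microarrays was regression-normalized. Binding z-scores use random background probes as reference. Ligand-free nuclear receptor dimers were incubated on the arrays for 1 h and detected with antibodies against each partner (one per run).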

[2] = test system: RARg:RXRa (NR concentration 270 nM, RXRa partner concentration 90 nM)
How it was run: as §1

[3] = test system: RARg homodimer (NR concentration 270 nM)
How it was run: as §1

[4] = test system: RXRa DBDmut IVT, anti-RXR (DBD mutation: RXRa K156A/R161A, NR concentration 90 nM)
How it was run: as §1

[5] = test system: RXRa homodimer (NR concentration 180 nM)
How it was run: as §1

[6] = test system: THRa:RXRa (NR concentration 90 nM, RXRa partner concentration 90 nM)
How it was run: as §1

[7] = test system: THRa homodimer (NR concentration 90 nM)
How it was run: as §1

[8] = test system: VDR homodimer (NR concentration 270 nM)
How it was run: as §1

| Sequence | PBM binding z-score [1] | PBM binding z-score [2] | PBM binding z-score [3] | PBM binding z-score [4] | PBM binding z-score [5] | PBM binding z-score [6] | PBM binding z-score [7] | PBM binding z-score [8] |
| --- | --- | --- | --- | --- | --- | --- | --- | --- |
| CCTACTGGGCCATTCAGAGGTCATTGAACATATG | 4.05 | 4.74 | 3.46 | 1.03 | 4.17 | 3.33 | 1.65 | 4.01 |
| CGTCAAAGTTCAAATAAGGTAACGTAAAGCACGC | 4.02 | 5.64 | 6.52 | 4.78 | 5.4 | 5.07 | 2.01 | 4.33 |
| CCTTCTAGGTCATGGTCAGCTAATCTACAGTATG | 3.46 | 4.02 | 5.08 | 2.02 | 3.37 | 3.45 | 2.5 | 0.794 |
| ATATGTAGGTGAGCTGGGGTCATTCAGACTAGGC | 3.97 | 4.01 | 2.84 | 1.57 | 5.56 | 5.14 | 3.37 | 4.43 |
| GCTATTAGTTGAAAGGGCAACGGAATGATTCTCG | 1.94 | 1.36 | 1.26 | 0.668 | 1.2 | 0.463 | -0.221 | 0.0426 |
| ATCGAAAGGTCGAGGTGAGTATAGAGAAAGGGAA | 2.86 | 4.31 | 4.51 | 0.657 | 4.3 | 2.81 | 0.624 | 0.373 |
| CTCGAAAGGTCGTGCTCAGGTGAGTATCCCAAAC | 2.88 | 5.08 | 3.47 | 2.02 | 4.66 | 4.05 | 1.22 | 0.742 |
